Results: PubChem BioAssay AID720596 (The Scripps Research Institute Molecular Screening Center, 2013)
Screen size: about 370,000 compounds; about 1,600 (0.43%) were called active. The full list was thinned out, with actives kept by preference. Unmarked numbers belong to inactive results. Cut-off read from the data, not from the text of the source: active = inhibition above about 24%; inactive = the rest.

What follows are molecules tested against Major prion protein (Homo sapiens) (UniProt P04156) (assay: reduces human prion protein on the cell surface, primary screen, cell-based, TR-FRET (AID 720596; note: 0% = median of the test wells and 100% = reference compound wells)). Settings: cell surface PrPC, TR-FRET read-out; at 13.8 µM; stronger effect = higher value.
`CCNc1nc(NCC)nc(N(C)n2cnnc2)n1` showed an inhibition of 3.48%.
With `O=C(Nc1ccc(C2CC2(Cl)Cl)cc1)c1cccc([N+](=O)[O-])c1` (stereo not given) the inhibition was 25.6% (active).
`CN(CCC(=O)Nc1cc(S(=O)(=O)N(C)C)ccc1Cl)CC(=O)Nc1ccc(F)cc1` was tested, and the inhibition was -6.03%.
`Cc1sc(NC(=O)C2C3CCC(O3)C2C(=O)O)c(C(=O)OC(C)C)c1-c1ccc(Cl)cc1` (stereo not given) gave an inhibition of 7.78%.
With `CCCCN(CC)C(=O)C1CCCN(S(=O)(=O)c2cccc3nsnc23)C1` (stereo not given) the inhibition was -27.1%.
Molecule `O=C(COC(=O)CNS(=O)(=O)c1ccc(F)c(F)c1F)NC1CCCC1` has an inhibition of -0.54%.
`Cc1nnc(SCC(=O)NCc2cccs2)[nH]c1=O` showed an inhibition of 0.4%.
`CCC(C)(O)C(=O)OC1C(=O)OC2CC3C(C)=CC(=O)C(O)C3(C)C3C4(O)OCC23C1C(C)C4O` (stereo not given) was tested, and the inhibition was 83.1% (active).
`O=S(=O)(c1ccc(SCc2ccccc2)nc1)N1CCCCCC1` gave an inhibition of -0.79%.
For `N#Cc1c(-c2cccs2)nc(SCC(=O)c2ccc(Br)cc2)[nH]c1=O`, the inhibition was 49.9% (active).
In the case of `Cn1cc(CN2CCCCC2c2ccccn2)c(-c2ccc3c(c2)OCCO3)n1` (stereo not given), the inhibition is reported as -3.25%.
`CCc1nnc(NC(=O)CSc2nnc(COc3ccc(C#N)cc3)n2-c2ccccc2)s1` showed an inhibition of 0.08%.
`C=CCC[C@@H](CCCCC)OC(=O)/C=C/[C@@H](O)[C@H](O)C[C@H](O)CC=C` was tested, and the inhibition was -5.85%.
`Nc1[nH]c(C(=O)c2ccc(Br)cc2)c(-c2ccc3c(c2)OCO3)c1C(=O)NCCc1c[nH]c2ccccc12` showed an inhibition of -5.16%.
For `COc1ccc(C(=O)N2CCCCC2c2cc(C(=O)Nc3ccc(F)c(Cl)c3)no2)cc1` (stereo not given), the inhibition was -1.86%.
Work on `COc1cccc(C(=O)N2CCCC(CCC(=O)NCc3ccc(F)c(F)c3)C2)c1` (stereo not given) yielded an inhibition of 1.57%.
For `Cc1cccc(NC(=O)c2nc(S(=O)(=O)Cc3ccccc3)ncc2Cl)c1`, the inhibition was 70.4% (active).
In the case of `COc1ccc(C(=O)Cn2nnc(-c3ccc(N4CCOCC4)cc3)n2)cc1OC`, the inhibition is reported as 2.45%.
`CCOc1ccc(Oc2c(Cl)cnn(-c3ccc(C)cc3)c2=O)cc1` was tested, and the inhibition was -10.9%.
`COCC1CCN(C(=O)C2CCC(=O)N(Cc3cccc(C(F)(F)F)c3)C2)CC1` (stereo not given) gave an inhibition of 9.85%.
